# Experimental data reported in PubChem BioAssay.
# Active and inactive are the calls of the source.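 Rule for the calls, unless noted: active = compound raises GLP1 secretion from the human gut endocrine cells, with no numeric limit stated; inactive = the rest.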
# Key:
# [1] = stimulators of nuclear beta-catenin in C2C12, primary screen, imaging, WNT3A-conditioned medium, mouse C2C12, NPC library (AID 1117326; in the data active = nuclear beta-catenin stimulation mostly above about 4.2%, no sharp cut-off; inactive = mostly below about 10%; note: reference of the scale not given here); details: stronger effect = higher value
# [2] = stimulators of insulin release from INS-1E, primary screen, cell-based, 5 mM glucose, NPC library (AID 1117329;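 active = compound raises insulin release from rat beta cells at 5 mM glucose, no numeric limit stated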; note: reference of the scale not given here); details: rat INS-1E insulin secretion, at 10 µM, stronger effect = higher value
# [3] = growth inhibition of GSK3B-pretreated HCT116 cells – cell-based, CellTiter-Glo, 0.2 to 20 µM (AID 1117336;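 active = compounds lowering colon cancer cell viability after pretreatment blocking the GSK3B kinase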); details: HCT116 viability after GSK3B inhibitor, at 20 µM, stronger effect = higher value
# [4] = inhibition of endothelial tube formation, primary screen, imaging, VEGF stimulated, CD31 staining, tube area, NPC library (AID 1117340;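 active = compound that reduces growth-factor-driven endothelial tube area in a mixed cell culture, no cutoff stated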); details: VEGF-stimulated ADSC/ECFC co-culture, at 10 µM, stronger effect = higher value
# [5] = glucagon-like peptide 1 release enhancers, primary assay, NCI-H716 cell line, NPC library (AID 1117341); details: NCI-H716 cells, at 10 µM, stronger effect = higher value; note: reference of the scale not given here
# [6] = HCT116 colon cancer cell growth inhibition, primary screen, CellTiter-Glo luminescence, NPC library (AID 1117342;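 active = compounds that lower survival of HCT116 colon cancer cells in the luminescence readout, no numeric limit stated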); details: at 20 µM (top of the series)
# [7] = CellTiter-Glo luminescent readout of SW480 viability loss, NPC library primary (AID 1117343;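 active = compounds that lower viability of the colon cancer cells in the luminescence readout, with no numeric limit stated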); details: CellTiter-Glo luminescence; at 20 µM (top of the series)
# [8] = decreased DLD-1 cellular survival, CellTiter-Glo luminescent readout, NPC compound collection, primary HTS (AID 1117346;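 active = compounds that lower survival of DLD-1 colon cancer cells in the luminescence readout, no cutoff given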); details: DLD-1 viability, CellTiter-Glo luminescence; at 20 µM (top of the series)
Compound,nuclear beta-catenin stimulation ([1]; at 10 µM),"nuclear beta-catenin stimulation ([1]; stimulation, at 2 µM) [%]",insulin secretion stimulation [2],viability decrease [3],tube area decrease [4],GLP1 secretion stimulation [5],inhibition of viability [6],viability decrease (inhibition) [7],viability decrease (inhibition) [8]
Nc1cc(C(F)(F)F)ccc1S,0% (inactive),-0.9,4.4% (inactive),2.3% (inactive),44.8% (active),20.5% (active),16.7% (inactive),-4.3% (inactive),20.8% (inactive)
CN1CCC(N(Cc2cccs2)c2ccccc2)CC1,-0.3% (inactive),5.8,26.2% (active),53.9% (active),-3.7% (inactive),10% (inactive),49.3% (inactive),72.8% (active),13.1% (inactive)
CCN(CC)CCOC(=O)C1(c2ccccc2)CCCC1,-1.2% (inactive),-0.5,9.3% (inactive),-14.1% (inactive),22.6% (inactive),-2.7% (inactive),4% (inactive),-1.9% (inactive),-2.6% (inactive)
COc1ccc(S(=O)(=O)Nc2nnc(CC(C)C)s2)cc1,-0.3% (inactive),-0.5,5.1% (inactive),-9.2% (inactive),-5.8% (inactive),-1.9% (inactive),-18.3% (inactive),13.7% (inactive),-19.8% (inactive)
CCCCN=C(N)N=C(N)N,2.9% (inactive),0.9,-1.1% (inactive),-10.8% (inactive),3.5% (inactive),2.1% (inactive),3.4% (inactive),54.5% (active),-0.2% (inactive)
COc1ccc(C(C#N)C(C)C)cc1OC (stereo unspecified),-1.8% (inactive),0.3,2.2% (inactive),-24.5% (inactive),9.3% (inactive),-3.4% (inactive),13.4% (inactive),-4.7% (active),-19.9% (inactive)
CCCCCC[C@@H](CCC)C(=O)O,-0.3% (inactive),-0.9,0.3% (inactive),1.2% (inactive),-29.5% (inactive),3.5% (inactive),17.7% (inactive),14% (inactive),16.9% (inactive)
O=C1Cc2cc(Cl)ccc2N1,-0.3% (inactive),-1.5,1% (inactive),4.9% (inactive),2.8% (inactive),3.9% (inactive),8.4% (inactive),-9.4% (inactive),2.7% (inactive)
FC1(F)C(F)(F)C(F)(F)C2(F)C(F)(F)C(F)(F)C(F)(F)C(F)(F)C2(F)C1(F)F (stereo unspecified),-0.7% (inactive),0.3,1.3% (inactive),17% (inactive),10.2% (inactive),-0.8% (inactive),-2.93% (inactive),21.7% (inactive),-11.3% (inactive)
COc1ccc(/C(C)=C/C(=O)O)c(OC)c1,1.2% (inactive),0.1,-0.4% (inactive),10.1% (inactive),-9.3% (inactive),1.3% (inactive),-0.3% (inactive),-19.9% (inactive),-10.1% (inactive)
NS(=O)(=O)c1ccc(Cl)c(S(N)(=O)=O)c1,-2.3% (inactive),-1,-1.3% (inactive),-4.9% (inactive),12.2% (inactive),-0.9% (inactive),-6% (inactive),-5.6% (inactive),-7.1% (inactive)
O=C(CN1CCN(Cc2ccc3c(c2)OCO3)CC1)N1c2ccccc2Sc2ccccc21,0.2% (inactive),2.2,7.5% (inactive),63.5% (active),7.5% (inactive),16.3% (inactive),67.4% (active),126% (active),76.8% (active)
COc1cc(C=C2CCC/C(=C\c3ccc(O)c(OC)c3)C2=O)ccc1O,118% (active),4.1,11.1% (inactive),99.1% (active),106% (active),-3% (inactive),99.5% (active),103% (active),101% (active)
Cc1cnc(NS(=O)(=O)c2ccc(N)cc2)nc1,1.1% (inactive),-0.7,1.8% (inactive),7.4% (inactive),-8.2% (inactive),-0.6% (inactive),-6.6% (inactive),7.7% (inactive),6.6% (inactive)
CC12C=CC(=O)C=C1CCC1C2C(O)CC2(C)C1CCC2(O)C(=O)COP(=O)(O)O (stereo unspecified),1.1% (inactive),0.6,1.5% (inactive),-38.5% (inactive),-3.4% (inactive),-2% (inactive),1.57% (inactive),-2.1% (inactive),-14.4% (inactive)
N#CSCC(=O)O,0.3% (inactive),1,0.5% (inactive),-47.6% (inactive),2.4% (inactive),-0.1% (inactive),-4.8% (inactive),-6.2% (inactive),-5.4% (inactive)
O=C(c1ccccc1)c1ccccc1,0.7% (inactive),1.3,-0.6% (inactive),8.9% (inactive),-20.2% (inactive),2.4% (inactive),22.5% (inactive),21% (inactive),9.1% (inactive)
Cc1ncc(CO)c(C=O)c1O,-0.2% (inactive),0.6,2.8% (inactive),-8.9% (inactive),-6.1% (inactive),-2.6% (inactive),13.3% (inactive),24.3% (inactive),-1.4% (inactive)
N[C@H](Cc1c[nH]c2ccccc12)C(=O)O,0.6% (inactive),1,2.7% (inactive),6.2% (inactive),1.5% (inactive),-2.5% (inactive),-1.87% (inactive),6.5% (inactive),1.8% (inactive)
CON=C(C(=O)N[C@@H]1C(=O)N2C(C(=O)O)=C(C[N+]3(C)CCCC3)CS[C@H]12)c1csc(N)n1,-2.1% (inactive),0.2,3.1% (inactive),4.1% (inactive),2.5% (inactive),-0.7% (inactive),-21.3% (inactive),-14.4% (inactive),-9.8% (inactive)
CN[C@@H]1[C@@H](O)[C@@H](O[C@@H]2[C@H](O)[C@H](O[C@H]3OC(CN)=CC[C@H]3N)[C@@H](N)C[C@H]2N)OCC1(C)O (stereo partly specified),3.9% (inactive),5.2,0.6% (inactive),-9.1% (inactive),0.1% (inactive),2.9% (inactive),-0.03% (inactive),-9.1% (inactive),-8.2% (inactive)
Cc1ccc(C(=O)Oc2ccc(C(O)CNC(C)(C)C)cc2OC(=O)c2ccc(C)cc2)cc1 (stereo unspecified),31.3% (inactive),1.1,4.5% (inactive),79.2% (active),107% (active),-1.5% (inactive),75.9% (active),137% (active),102% (active)
CC1c2ccccc2CN1NC(=O)c1ccc(Cl)c(S(N)(=O)=O)c1 (stereo unspecified),1.2% (inactive),4.6,1.65% (inactive),26.4% (inactive),-9.7% (inactive),-1.8% (inactive),1.4% (inactive),-21.1% (active),-10.8% (inactive)
Nc1ccc(O)cc1,18.2% (inactive),2,1% (inactive),99.1% (active),60.9% (active),-3.8% (inactive),99.3% (active),102% (active),62.6% (active)
C=CCOc1cc(Cl)ccc1C(=O)NCCN(CC)CC,-0.4% (inactive),0.3,16.7% (inactive),11% (inactive),-13% (inactive),9.1% (inactive),30% (inactive),32.4% (inactive),-3.9% (inactive)
COC(=O)Nc1nc2ccc(C(=O)C3CC3)cc2[nH]1,41.8% (active),54.5,1.9% (inactive),93.1% (active),103% (active),-0.3% (inactive),87.9% (active),32.9% (inactive),51.6% (active)
COc1cc(C(=S)N2CCOCC2)ccc1O,1.6% (inactive),0,3.9% (inactive),-5.7% (inactive),1.9% (inactive),-3.6% (inactive),-4.3% (inactive),-4.6% (inactive),-2.7% (inactive)
CCOC(=O)OCC/C(SC(=O)OCC)=C(\C)N(C=O)Cc1cnc(C)nc1N,1.8% (inactive),0.3,1.5% (inactive),2.5% (inactive),-11% (inactive),2.9% (inactive),-0.4% (inactive),-22.7% (inactive),-10.1% (inactive)
NCC(=O)O,2.3% (inactive),4,-2.4% (inactive),1.6% (inactive),-10.9% (inactive),1.3% (inactive),-28% (inactive),-6.3% (inactive),7.4% (inactive)
